EBI2 block: EBI2 (human) antagonism | EBI2 beta-arrestin recruitment, luminescence, 7a,25-OHC stimulated | 360,000 tested, 0.81% active | inhibition, % at 5 µM | P32249; in the data active = inhibition above about 38%;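 also: enzyme fragment complementation signal reports receptor beta-arrestin coupling in cells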
SENP8 block-1: blocks human SENP8 cleavage of Nedd8 substrate | 360,000 tested, 0.64% active | Q96LD8 | AID 602440 | recombinant SENP8, Nedd8 substrate fluorescence | inhibition, % at 20 µM; in the data active = inhibition mostly above about 40%, no sharp cut-off; inactive = mostly below about 27%
Target sequence (Q96LD8 whole entry, looked up): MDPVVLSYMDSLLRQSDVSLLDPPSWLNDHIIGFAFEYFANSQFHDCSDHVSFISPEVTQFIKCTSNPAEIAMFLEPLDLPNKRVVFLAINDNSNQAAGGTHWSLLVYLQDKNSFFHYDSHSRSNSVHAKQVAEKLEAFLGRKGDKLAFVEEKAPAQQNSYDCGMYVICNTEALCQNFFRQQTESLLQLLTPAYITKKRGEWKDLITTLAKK
AHR activator: human AHR activation | P35869 | AID 2796 | AHR-responsive luciferase reporter cells, luminescence | 320,000 tested, 2.5% active | activation, % at 5 µM; in the data active = activation above about 47%
SENP6 inh: blocks the human protease SENP6; inhibition, % at 10 µM; Recombinant SENP6 catalytic domain, aminoluciferin luminescence; 330,000 tested, 1.8% active; Q9GZR1;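 active = inhibition above about 50% at the single tested dose, limit read from the data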
SENP8 block-2: inhibitors of human SENP8 protease; purified SENP8, Z-RLRGG-aminoluciferin cleavage, luminescence; inhibition, % at 10 µM; 330,000 tested, 1.2% active; in the data active = inhibition above about 50%
SENP7 block: inhibitors of human SENP7 protease | Q9BQF6 | recombinant SENP7, Z-RLRGG-aminoluciferin luminescence, 40 min | inhibition, % at 5 µM | 330,000 tested, 1.5% active;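 active = inhibition above about 50% at the single test dose, limit read from the data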
SENP8 conf: confirmation of human SENP8 protease inhibitors; AID 488912; 6,200 tested, 40% active; inhibition, % at 12.5 µM; shares compounds with SENP7 block; Recombinant SENP8, Z-RLRGG-aminoluciferin luminescence, 60 min;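 active = mean inhibition across replicates above about 50%, limit read from the data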
SENP6 confirm: human SENP6 inhibition, confirmed; shares compounds with SENP7 block; recombinant SENP6, Z-RLRGG-aminoluciferin luminescence; inhibition, % at 12.5 µM; 6,200 tested, 58% active; AID 488915
SENP7 conf: confirmation of human SENP7 protease inhibitors | inhibition, % at 12.5 µM | recombinant SENP7, Z-RLRGG-aminoluciferin luminescence, 40 min | shares compounds with SENP7 block | 6,200 tested, 69% active
Casp3 SENP sel: selectivity test for SENP inhibitors: human caspase-3 inhibition; shares compounds with SENP7 block; 6,200 tested, 60% active; purified caspase-3, Z-DEVD-aminoluciferin luminescence, 60 min; AID 488918; inhibition, % at 12.5 µM;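 active = mean inhibition above about 50%, limit read from the data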
Target sequence (P42574 28-227 limits assumed): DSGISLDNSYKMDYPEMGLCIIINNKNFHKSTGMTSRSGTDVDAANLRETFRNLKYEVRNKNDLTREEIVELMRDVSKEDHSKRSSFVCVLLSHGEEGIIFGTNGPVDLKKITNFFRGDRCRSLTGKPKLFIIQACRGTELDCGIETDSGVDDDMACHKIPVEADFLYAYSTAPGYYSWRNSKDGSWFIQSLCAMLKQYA
Luc interf: interferes with luciferase luminescence in SENP counter-screen; shares compounds with SENP7 block; Pre-incubated SENP8/Z-RLRGG-aminoluciferin, luciferase luminescence interference; inhibition, % at 12.5 µM; 6,200 tested, 39% active; AID 488919;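 active = mean inhibition above about 50% when retested at one dose, limit read from the data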
Large screens that a line does not name were inactive (follow-up assays come after a bar, where shown); ! = not active in a repeat. Hits are enriched below; roughly 5% of the tested compounds scored in any of these assays.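 The calls were made as follows, unless noted: active = mean inhibition above about 50% in the one-dose retest (limit read from the data); inactive = the rest.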

CN(C(=O)COC(=O)c1cccc(S(=O)(=O)N2CCCCC2)c1)C1CCS(=O)(=O)C1 (configuration not stated)	none
C=CCn1c(SCC(=O)Nc2ccc(-c3nc4ccc(C)cc4s3)cc2)nnc1-c1ccccc1	none (no result: SENP6 inh, SENP8 block-2, SENP7 block)
CCOC(=O)c1sc(N2N=C(C)C(N=Nc3cccc(C)c3)C2=O)nc1C (configuration not stated)	none
CCOC(=O)c1cnc2c(cnn2C)c1NCCCN(C)C	none
Cc1cc(C)c(C#N)c(SCC(=O)NC(C)(C)C)n1	none
CCc1ccccc1N(CC(=O)N1CCCCCC1)S(C)(=O)=O	none
O=C(Nc1cccc(O)c1)c1cc(-c2cccs2)on1	SENP6 inh 94, SENP8 block-2 85, SENP7 block 75 | SENP8 conf 94 | SENP6 confirm 94 | SENP7 conf 100 | Casp3 SENP sel 92 | Luc interf 95
O=C(Nc1sc2c(c1C(=O)O)CCC2)c1ccc(F)cc1	SENP6 inh 86.9, SENP8 block-2 80.8 | SENP8 conf 89.2 | SENP6 confirm 89.5 | SENP7 conf 95.2 | Casp3 SENP sel 91.0 | Luc interf 58.2
Nc1ccc(-c2nc3ccccc3s2)cn1	SENP6 inh 79, SENP8 block-2 66, SENP7 block 69 | SENP8 conf 75 | SENP6 confirm 73 | SENP7 conf 91 | Casp3 SENP sel 78 | Luc interf inactive
O=C(c1ccc(CS(=O)Cc2ccc(Cl)cc2)o1)N1CCN(C2CCCCC2)CC1 (configuration not stated)	none (no result: AHR activator, SENP6 inh, SENP8 block-2, SENP7 block)
Cc1cnc(C(=O)Nc2ccccc2-n2cccc2)cn1	none
COc1ccc(C(=O)NC2CCCc3ccccc32)cc1S(=O)(=O)N1CCOCC1 (configuration not stated)	none
CC(C)(C)N(Cc1ccccc1)C(=O)COC(=O)C1=NN(c2ccccc2)C(=O)CC1	none (no result: AHR activator)
COc1ccc(C2CC(c3ccc(Br)cc3)=NN2C(=O)CN2CCCC2)cc1 (configuration not stated)	none
COc1ccc(CNC(=O)C2CCN(S(=O)(=O)c3ccc4nc5c(c(C(=O)O)c4c3)CCCC5)CC2)cc1	none (no result: AHR activator, SENP6 inh, SENP8 block-2, SENP7 block)
COc1ccc2c(CN3CCCCCCC3)cc(=O)oc2c1	none (no result: AHR activator, SENP6 inh, SENP8 block-2, SENP7 block)
O=C(CCCc1ccccc1)c1ccc2c(c1)OCCO2	SENP6 inh 92.2, SENP8 block-2 92.6, SENP7 block 95.7 | SENP8 conf 94.9 | SENP6 confirm 96.6 | SENP7 conf 102.0 | Casp3 SENP sel 90.8 | Luc interf 66.7
O=C(NCc1ccncc1)[C@@H]1CCCN1C(=O)[C@@H]1CCCN1C(=O)c1ccccc1	none (no result: AHR activator, SENP6 inh, SENP8 block-2, SENP7 block)
COc1ccc(NC(=O)Nc2cc(C)ccc2F)cc1	SENP6 inh 91.7, SENP8 block-2 88.2 | SENP8 conf inactive | SENP6 confirm 92.3 | SENP7 conf 100.9 | Casp3 SENP sel 90.6 | Luc interf 58.9
c1ccc(-c2nc3ccccc3s2)nc1	SENP6 inh 90, SENP8 block-2 76, SENP7 block 79 | SENP8 conf inactive | SENP6 confirm 89 | SENP7 conf 99 | Casp3 SENP sel 89 | Luc interf inactive
Cc1ccc(Oc2cc(-n3nc(C)cc3C)ncn2)cc1	SENP6 inh 54 | SENP8 conf inactive | SENP6 confirm inactive | SENP7 conf 73 | Casp3 SENP sel inactive | Luc interf inactive
CC(C)Cc1nnc(NC(=O)CC(=O)Nc2ccccc2C(=O)O)s1	SENP6 inh 70, SENP8 block-2 53 | SENP8 conf inactive | SENP6 confirm 67 | SENP7 conf 88 | Casp3 SENP sel 89 | Luc interf 55
COc1ccc(-c2cc(C(=O)O)c(C)o2)cc1OC	SENP6 inh 87, SENP8 block-2 73, SENP7 block 82 | SENP8 conf 85 | SENP6 confirm 84 | SENP7 conf 97 | Casp3 SENP sel 90 | Luc interf 85
CCOCCn1c(C)c(C(=O)OCC)c2cc(O)c3ccccc3c21	none
Cc1ccc2nsnc2c1S(=O)(=O)N(CCO)Cc1cc2cc3c(cc2[nH]c1=O)OCCO3	SENP7 block 71 | SENP8 conf inactive | SENP6 confirm inactive | SENP7 conf inactive | Casp3 SENP sel inactive | Luc interf inactive
Cn1nc(-c2ccccc2)c(C(=O)Nc2ccc(Cl)cc2)c1Cl	none
O=C(O)c1ccc(-c2nc(-c3ccc(Cl)c(Cl)c3)cs2)cc1	SENP6 inh 86, SENP8 block-2 74, SENP7 block 79 | SENP8 conf 90 | SENP6 confirm 92 | SENP7 conf 94 | Casp3 SENP sel 72 | Luc interf 68
O=C(Nc1ccccc1)Nc1ccc(F)cc1F	SENP6 inh 67, SENP7 block 70 | SENP8 conf 59 | SENP6 confirm 56 | SENP7 conf 82 | Casp3 SENP sel 67 | Luc interf inactive
CC(C)N1CC(C(=O)Nc2ccc(S(=O)(=O)N3CCCCC3)cc2)CC1=O (configuration not stated)	none
COc1ccccc1OCCSc1nc2ccccc2n1CC(O)CO (configuration not stated)	none
CCC1CCC/C1=N\NC(=O)c1cc(C)[nH]n1 (configuration not stated)	none
NC(=O)C1(C(N)=O)OC1c1ccc(Cl)c(Cl)c1 (configuration not stated)	none
COC(=O)c1nn(-c2ccc(-c3ccccc3)cc2)cc1O	SENP6 inh 97, SENP8 block-2 93, SENP7 block 97 | SENP8 conf 92 | SENP6 confirm 98 | SENP7 conf 102 | Casp3 SENP sel 95 | Luc interf 88
Cc1ccsc1C(=O)NNC(=O)c1ccccc1F	SENP7 block 58 | SENP8 conf inactive | SENP6 confirm inactive | SENP7 conf 76 | Casp3 SENP sel 83 | Luc interf 56
COc1ccc(N2C(=O)C(CN3CCN(C)CC3)C2c2ccccc2)cc1 (configuration not stated)	none
CN=c1scc(C)n1/N=C/c1ccc(O)cc1O	SENP6 inh 77.9, SENP8 block-2 76.5, SENP7 block 77.5 | SENP8 conf 90.3 | SENP6 confirm 88.3 | SENP7 conf 99.1 | Casp3 SENP sel 88.0 | Luc interf 85.6
CC(C)C(NC(=O)/C(=C/c1ccco1)NC(=O)c1ccc(Br)o1)C(=O)O (configuration not stated)	none
COC(=O)c1ccccc1NC1=C/C(=N\S(=O)(=O)c2cccs2)c2ccccc2C1=O	SENP8 block-1 53!, AHR activator 88, SENP6 inh 63, SENP8 block-2 89, SENP7 block 52 | SENP8 conf inactive | SENP6 confirm 64 | SENP7 conf inactive | Casp3 SENP sel inactive | Luc interf inactive
